Results filed as inconclusive are left out. The source made the active and inactive calls. How the source made its calls: active means hit-call score of the fitted dose curve at least 0.9, where 1 is the maximum; inconclusive means response in the unintended direction; inactive means score below 0.9.

The test relates to guinea pig Atrionatriuretic Peptide Receptor A (ANPA), gene 100135578. The experiment in a line: NVS_GPCR_gANPA: NovaScreen (NVS) G Protein-Coupled Receptor Assay for guinea pig Atrionatriuretic Peptide Receptor A (ANPA) (AID 2283291). The protocol:
NVS_GPCR_gANPA is a biochemical, single-readout assay that uses extracted gene-proteins from Guinea pig cerebellar membranes in a tissue-based cell-free assay. Measurements were taken 1 hour after chemical dosing in a 96-well plate.NVS_GPCR_gANPA is one of one assay component(s) measured or calculated from the NVS_GPCR_gANPA assay. It is designed to make measurements of radioligand binding, a form of binding reporter, as detected with scintillation counting signals by Filter-based radiodetection technology.Data from the assay component NVS_GPCR_gANPA was analyzed into 1 assay endpoint. This assay endpoint, NVS_GPCR_gANPA, was analyzed in the positive analysis fitting direction relative to DMSO as the negative control and baseline of activity. Using a type of binding reporter, loss-of-signal activity can be used to understand changes in the binding as they relate to the gene Nppa. Furthermore, this assay endpoint can be referred to as a primary readout, because the performed assay has only produced 1 assay endpoint. To generalize the intended target to other relatable targets, this assay endpoint is annotated to the lyase intended target family, where the subfamily is guanylyl cyclase.
Binding assays used specific radioligands (tritiated, iodinated) with non-radioactive competitive displacement ligands in agonist or antagonist protocols (as indicated) and various reference compounds and inhibitors to titrate specific binding to receptors and transporters. Most enzyme assays (CYPs, kinases, phosphatases, proteases, HDACs) used recombinant protein and specific substrates (fluorescence mostly, some colorimetric and radioactive) and inhibitors, followed by a biochemical separation of substrate and product. All assays for the biochemical HTS were initially run in duplicate at a single concentration (10 uM for CYP450 assays and 25 uM for all others). Assay-chemical combinations meeting a pre-defined threshold (e.g., 30% inhibition and other criteria defined below) were then run in singleton concentration-response format with maximum concentration of 20 uM for CYPs and 50 uM for all others. Each assay was run with positive and negative controls, and concurrent controls on every plate. The follow-up (secondary) screen tested active chemical-pairs in concentration series, as well as a few additional assays not tested in the primary screen, some selected negative inactives, and several cases re-run in the concentration series for confirmatory purposes.
Regarding `COCc1nnc(-c2ccc[n+]([O-])c2)n1-c1c(Cl)c(Cl)cc2[nH]c(=O)c(=O)[nH]c12`, the compound was called inactive. Turning to `CC(C)(c1cc(Br)c(O)c(Br)c1)c1cc(Br)c(O)c(Br)c1`, the result was inactive. Turning to `CCCCCCCCCC`, the compound was called inactive. With `Clc1cc(Cl)c(Cl)cc1Cl`, the call was inactive. On the same count and under the same terms, with `CC(=O)c1ccccc1` the entry was “inactive”; with `CCc1cccc(CC)c1N`, “inactive”. For the compound `COCC(C)O` (stereo not given), the outcome was inactive. For `Oc1ccc2c(c1)OC[C@@H](N1CCC(O)(c3ccc(F)cc3)CC1)[C@H]2O`, the compound was called inactive. By AC50 is commonly meant the concentration at which the activity in the assay is half-maximal. For the compound `CN(C[C@@H](CC[N+]12CCC(C3CCCCC3)(CC1)CC2)c1ccc(Cl)c(Cl)c1)C(=O)c1cc(C(F)(F)F)cc(C(F)(F)F)c1`, the AC50 is 42.3 µM (active). As for `CC(C)(C)c1ccccc1`, the compound was called inactive. Same read-out and setting: with `Cc1cc(C)c(O)c(C)c1` the entry was “inactive”. Take `CCCCCCCCCCCCCCCCO`: the compound was called inactive.

With `Cc1nccn1-c1ccc(Sc2cccc(C3(C(N)=O)CCOCC3)c2)cc1`, the call was inactive. For `O=C(OCCCCCCOC(=O)c1ccccc1)c1ccccc1`, the outcome was inactive. In the case of `CCCCCCC(C)OC(=O)COc1nc(F)c(Cl)c(N)c1Cl` (stereo not given), the compound was called inactive.
